Experimental findings from the supplement of paper PMC3414501 are described below.

Experiment [1] concerns S. cerevisiae SK1 pCDA2-eGFP (USY613), sporulating. Nature of the experiment: CDA2-GFP sporulation assay sensitivity score (z-score vs DMSO controls); higher = stronger inhibition of sporulation, active = hit call of the paper.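 Also: active if sensitivity score above 5.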
Experiment [2] deals with S. cerevisiae NKY1551 his4x/his4B, sporulating. Nature of the experiment: HIS4 meiotic recombination assay sensitivity score (z-score vs DMSO controls); higher = stronger inhibition of sporulation/recombination, active = hit call of the paper.
For experiment [3], the system named is S. cerevisiae AD1-9 (efflux-pump deficient), vegetative growth in YPD. Nature of the experiment: growth sensitivity score (doubling time z-score vs DMSO controls); higher = slower growth, strongly negative scores also mark growth inhibition (complete suppression), active = hit call of the paper. The method, boiled down:
(§1)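 Saccharomyces cerevisiae strains BY4741 and AD1-9 were seeded in rich medium in microtiter plates at an OD600 of 0.065. Compounds were added at a 1:100 dilution of DMSO stock. Optical density was read every 15 min for 24 hours on a Tecan GENios reader. Average doubling time was the time taken to reach a set generation point divided by generation number, and the growth sensitivity score was (compound mean − DMSO-control mean)/DMSO-control SD, using eight DMSO controls per experiment.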

In experiment [4] the test system is S. cerevisiae BY4741 (wild-type), vegetative growth in YPD. The description is as above. The essentials:
as §1

Where a name gives a salt, the structure may show the parent alone.
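For HIS4 meiotic recombination assay sensitivity score (z-score vs DMSO controls) in this document: active if sensitivity score above 5.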

As to `COc1cc(C(=O)NC2CCCNC2)cc(OC)c1OC` (centres undefined) [Troxipide] (stock concentration (mM, diluted 1:100): 10.1), the “CDA2-GFP sporulation assay sensitivity score” value in experiment [1] is -0.11 (inactive). Also, the “HIS4 meiotic recombination assay sensitivity score” value in experiment [2] is -0.27 (inactive). Moreover, the growth sensitivity score was -0.49 (inactive) in experiment [3] and 0.38 (inactive) in experiment [4].
Turning to `Fc1ccc([C@@H]2CCNC[C@H]2COc2ccc3c(c2)OCO3)cc1` [Paroxetine] (stock concentration (mM, diluted 1:100): 8.8), the “CDA2-GFP sporulation assay sensitivity score” value in experiment [1] was -1.35 (inactive). In addition, the “HIS4 meiotic recombination assay sensitivity score” value in experiment [2] was 9.22 (active). Also, the growth sensitivity score in experiment [3] is 118 (active); in experiment [4] it was 1.33 (inactive).
Take `CC(C)c1nc(CN(C)C(=O)N[C@H](C(=O)N[C@@H](Cc2ccccc2)C[C@H](O)[C@H](Cc2ccccc2)NC(=O)OCc2cncs2)C(C)C)cs1` [Ritonavir] (stock concentration (mM, diluted 1:100): 10): the “CDA2-GFP sporulation assay sensitivity score” value in experiment [1] was -0.68 (inactive). Further, the “HIS4 meiotic recombination assay sensitivity score” value in experiment [2] is -1.41 (inactive). Also, the growth sensitivity score was 8.8 (active) in experiment [3] and -0.97 (inactive) in experiment [4].
As for `C[C@@H]1O[C@@H](OC[C@H]2O[C@@H](Oc3c(-c4ccc(O)c(O)c4)oc4cc(O)cc(O)c4c3=O)[C@H](O)[C@@H](O)[C@@H]2O)[C@H](O)[C@H](O)[C@H]1O` [Rutin] (stock concentration (mM, diluted 1:100): 10), the “CDA2-GFP sporulation assay sensitivity score” value in experiment [1] was -0.59 (inactive). Besides, the “HIS4 meiotic recombination assay sensitivity score” value in experiment [2] is -1.04 (inactive). The growth sensitivity score is 0.28 (inactive) in experiment [3] and -2.67 in experiment [4].
For `CC1CCN(CCCC(=O)c2ccc(F)cc2)CC1` [Metylperon] (stock concentration (mM, diluted 1:100): 10), in that order: 4.44 (inactive), 0.9 (inactive), 1 (inactive) and 1.93 (inactive).
With `CO[C@H]1/C=C/O[C@@]2(C)Oc3c(C)c(O)c4c(O)c(c(/C=N/N5CCN(C6CCCC6)CC5)c(O)c4c3C2=O)NC(=O)/C(C)=C\C=C\[C@H](C)[C@H](O)[C@@H](C)[C@@H](O)[C@@H](C)[C@H](OC(C)=O)[C@@H]1C` [Rifapentine] (stock concentration (mM, diluted 1:100): 10), in experiment [1], the “CDA2-GFP sporulation assay sensitivity score” value is 14.2 (inactive). Besides, in experiment [2], the “HIS4 meiotic recombination assay sensitivity score” value was -0.69 (inactive). In addition, the growth sensitivity score in experiment [3] is -0.99 (inactive); in experiment [4] it was 0.15 (inactive).
As for `NC[C@H]1CC[C@H](C(=O)Oc2ccc(CCC(=O)O)cc2)CC1` [Cetraxate hydrochloride] (stock concentration (mM, diluted 1:100): 9), the “CDA2-GFP sporulation assay sensitivity score” value in experiment [1] is -0.06 (inactive). The “HIS4 meiotic recombination assay sensitivity score” value in experiment [2] was -0.39 (inactive). Also, the growth sensitivity score in experiment [3] was -0.24 (inactive); in experiment [4], 1.25 (inactive).
For `CC(=O)Oc1ccccc1C(=O)Nc1ncc([N+](=O)[O-])s1` [Nitazoxanide] (stock concentration (mM, diluted 1:100): 10), in that order: 7.92 (active), 6.54 (active), 0.16 (inactive) and 1.77 (inactive).
On to `N[C@@H]1CONC1=O` [D-Cycloserine] (stock concentration (mM, diluted 1:100): 10), for which the “CDA2-GFP sporulation assay sensitivity score” value in experiment [1] is 0.63 (inactive). Besides, the “HIS4 meiotic recombination assay sensitivity score” value in experiment [2] was -5.18 (inactive). In addition, the growth sensitivity score is 1.38 (inactive) in experiment [3] and 1.58 (inactive) in experiment [4].
For the compound `CN(C)CC[C@@H](c1ccc(Cl)cc1)c1ccccn1` [Dexchlorpheniramine maleate] (stock concentration (mM, diluted 1:100): 7), the “CDA2-GFP sporulation assay sensitivity score” value in experiment [1] was 7.64 (inactive). Further, the “HIS4 meiotic recombination assay sensitivity score” value in experiment [2] was 2.35 (inactive). Moreover, the growth sensitivity score in experiment [3] was -0.12 (inactive); in experiment [4] it was 0.54 (inactive).
For `CC(C)OC(=O)CCC/C=C\C[C@@H]1[C@@H](CC[C@@H](O)CCc2ccccc2)[C@H](O)C[C@@H]1O` [Latanoprost] (stock concentration (mM, diluted 1:100): 10.3), the “CDA2-GFP sporulation assay sensitivity score” value in experiment [1] is 8.85 (active). In addition, in experiment [2], the “HIS4 meiotic recombination assay sensitivity score” value was 0.65 (inactive). Moreover, the values for the growth sensitivity score in experiment [3] and in experiment [4] were 125 (active) and 0.43 (inactive), respectively.
Take `CCCCCCNC(=O)n1cc(F)c(=O)[nH]c1=O` [Carmofur] (stock concentration (mM, diluted 1:100): 10.3): the “CDA2-GFP sporulation assay sensitivity score” value in experiment [1] is 0.49 (inactive). For the same compound, the “HIS4 meiotic recombination assay sensitivity score” value in experiment [2] was -2.78 (inactive). The results for the growth sensitivity score in experiment [3] and in experiment [4] were 22.8 (active) and 37.2 (active), respectively.
For the compound `Nc1ccc(O)c(C(=O)O)c1` [Mesalamine] (stock concentration (mM, diluted 1:100): 10), the “CDA2-GFP sporulation assay sensitivity score” value in experiment [1] is -1.48 (inactive). In experiment [2], the “HIS4 meiotic recombination assay sensitivity score” value was -2.13 (inactive). Also, the growth sensitivity score is -2.51 in experiment [3] and -0.33 (inactive) in experiment [4].
In the same order, the values of `O=C(O)CCNC(=O)c1ccc(/N=N/c2ccc(O)c(C(=O)O)c2)cc1` [Balsalazide] (stock concentration (mM, diluted 1:100): 10) are 1.1 (inactive), -1.14 (inactive), -1.86 (inactive) and -1.09 (inactive).
With `CC(=O)O[C@]1(C(C)=O)CC[C@H]2[C@@H]3C=C(C)C4=CC(=O)CC[C@]4(C)[C@H]3CC[C@@]21C` [Megestrol acetate] (stock concentration (mM, diluted 1:100): 10), the “CDA2-GFP sporulation assay sensitivity score” value in experiment [1] was 0.75 (inactive). The “HIS4 meiotic recombination assay sensitivity score” value in experiment [2] was -2.67 (inactive). In addition, the growth sensitivity score in experiment [3] was 38.5 (active); in experiment [4] it was 1.27 (inactive).
In the same order, the values of `CC(C)C[C@H](NC(=O)[C@@H](O)[C@H](N)Cc1ccccc1)C(=O)O` [Bestatin] (stock concentration (mM, diluted 1:100): 10) are -0.06 (inactive), -1.06 (inactive), -1.24 (inactive) and -1.14 (inactive).
